Test results as given in article PMC12820563, “FoxP3 forms a head-to-head dimer in vivo and stabilizes its multimerization on adjacent microsatellites”.
In all, about 16,000 sequences were measured (“rpm ratio (pull-down/input)”: median about 0.94, highest 2% from about 1.7 on). For the sample, the highest values were picked, then their nearest neighbours and some sequences at random.

What follows are sequences tested against T1, MBP-FoxP1dN (Mus musculus, UniProt P58462 326-579) (assay: PD-seq (MBP pull-down with sequencing); 20 mM Tris-HCl pH 7.5, 100 mM NaCl, 1.5 mM MgCl2, 0.4 uM protein, 0.1 uM dsDNA library, 30 min, room temperature, amylose pull-down; high values mean tight binding). Conditions: protein: recombinant; tags: His6-MBP; chain copies: 2; dsDNA, one strand shown.
T1 sequence: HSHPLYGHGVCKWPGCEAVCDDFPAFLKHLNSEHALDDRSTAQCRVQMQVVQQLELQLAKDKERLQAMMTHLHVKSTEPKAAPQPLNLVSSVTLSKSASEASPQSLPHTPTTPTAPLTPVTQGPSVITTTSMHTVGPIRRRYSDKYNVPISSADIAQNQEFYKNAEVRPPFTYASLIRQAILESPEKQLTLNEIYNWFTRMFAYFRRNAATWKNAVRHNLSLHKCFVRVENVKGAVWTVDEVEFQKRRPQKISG
Summary of the method: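 His6-MBP-tagged mouse FoxP3 or FoxP1 fragment lacking the N-terminus, expressed in E. coli, was mixed at 0.4 µM with 0.1 µM Klenow-filled double-stranded degenerate DNA library. Incubation was 30 min at room temperature in Tris pH 7.5 buffer with NaCl and MgCl2. Complexes were caught on amylose resin and washed three times; DNA was released with proteinase K, PCR-barcoded and Illumina-sequenced. Binding is reads-per-million enrichment, pull-down over input, with replicates pooled.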
For “GATGATTGTTCTCCCAGCTGATGAATTATTCTTTTCGAGTAAACAAATTTTCCTAATCTTTCTGTTCAAGCGCCATCTAC”, the binding signal was 1.17 RPM ratio (pull-down/input). “GATGATTGTTCTCCCAGCTGATGAATTGTGAAAGTCGAGTAAACAAATTTTCCTAATCTTTCTGTTCAAGCGCCATCTAC” was tested, and the binding signal was 1.01 RPM ratio (pull-down/input). For “GATGATTGTTCTCCCAGCTGATGAATTGCGATTTTCGAGTAAACAAATTTTCCTAATCTTTCTGTTCAAGCGCCATCTAC”, the binding signal was 1.25 RPM ratio (pull-down/input). “GATGATTGTTCTCCCAGCTGATGAATTTCACCCATCGAGTAAACAAATTTTCCTAATCTTTCTGTTCAAGCGCCATCTAC” was tested, and the binding signal was 0.921 RPM ratio (pull-down/input). With “GATGATTGTTCTCCCAGCTGATGAATTACACAGTTCGAGTAAACAAATTTTCCTAATCTTTCTGTTCAAGCGCCATCTAC” the binding signal was 1.18 RPM ratio (pull-down/input). For “GATGATTGTTCTCCCAGCTGATGAATTGAACGTTTCGAGTAAACAAATTTTCCTAATCTTTCTGTTCAAGCGCCATCTAC”, the binding signal was 0.869 RPM ratio (pull-down/input). “GATGATTGTTCTCCCAGCTGATGAATTACTAACATCGAGTAAACAAATTTTCCTAATCTTTCTGTTCAAGCGCCATCTAC” was tested, and the binding signal was 1.77 RPM ratio (pull-down/input). With “GATGATTGTTCTCCCAGCTGATGAATTTTTTACATCGAGTAAACAAATTTTCCTAATCTTTCTGTTCAAGCGCCATCTAC” the binding signal was 0.953 RPM ratio (pull-down/input). With “GATGATTGTTCTCCCAGCTGATGAATTCTGGGCTTCGAGTAAACAAATTTTCCTAATCTTTCTGTTCAAGCGCCATCTAC” the binding signal was 0.843 RPM ratio (pull-down/input). For “GATGATTGTTCTCCCAGCTGATGAATTCACAACATCGAGTAAACAAATTTTCCTAATCTTTCTGTTCAAGCGCCATCTAC”, the binding signal was 2.11 RPM ratio (pull-down/input). For “GATGATTGTTCTCCCAGCTGATGAATTACCATTGTCGAGTAAACAAATTTTCCTAATCTTTCTGTTCAAGCGCCATCTAC”, the binding signal was 1.04 RPM ratio (pull-down/input). In the case of “GATGATTGTTCTCCCAGCTGATGAATTACATGGATCGAGTAAACAAATTTTCCTAATCTTTCTGTTCAAGCGCCATCTAC”, the binding signal is reported as 1 RPM ratio (pull-down/input). For “GATGATTGTTCTCCCAGCTGATGAATTATTCCTGTCGAGTAAACAAATTTTCCTAATCTTTCTGTTCAAGCGCCATCTAC”, the binding signal was 0.964 RPM ratio (pull-down/input). With “GATGATTGTTCTCCCAGCTGATGAATTATATTTTTCGAGTAAACAAATTTTCCTAATCTTTCTGTTCAAGCGCCATCTAC” the binding signal was 1.61 RPM ratio (pull-down/input). For “GATGATTGTTCTCCCAGCTGATGAATTCCTAATATCGAGTAAACAAATTTTCCTAATCTTTCTGTTCAAGCGCCATCTAC”, the binding signal was 1.07 RPM ratio (pull-down/input). For “GATGATTGTTCTCCCAGCTGATGAATTCCTATTGTCGAGTAAACAAATTTTCCTAATCTTTCTGTTCAAGCGCCATCTAC”, the binding signal was 2.02 RPM ratio (pull-down/input). “GATGATTGTTCTCCCAGCTGATGAATTGATTGTGTCGAGTAAACAAATTTTCCTAATCTTTCTGTTCAAGCGCCATCTAC” was tested, and the binding signal was 1.35 RPM ratio (pull-down/input). In the case of “GATGATTGTTCTCCCAGCTGATGAATTCTGACTTTCGAGTAAACAAATTTTCCTAATCTTTCTGTTCAAGCGCCATCTAC”, the binding signal is reported as 0.897 RPM ratio (pull-down/input). With “GATGATTGTTCTCCCAGCTGATGAATTTGTGTGATCGAGTAAACAAATTTTCCTAATCTTTCTGTTCAAGCGCCATCTAC” the binding signal was 1.3 RPM ratio (pull-down/input). With “GATGATTGTTCTCCCAGCTGATGAATTTTAGTAATCGAGTAAACAAATTTTCCTAATCTTTCTGTTCAAGCGCCATCTAC” the binding signal was 1.75 RPM ratio (pull-down/input). In the case of “GATGATTGTTCTCCCAGCTGATGAATTTTGTGTTTCGAGTAAACAAATTTTCCTAATCTTTCTGTTCAAGCGCCATCTAC”, the binding signal is reported as 1.58 RPM ratio (pull-down/input). For “GATGATTGTTCTCCCAGCTGATGAATTAGTTGCATCGAGTAAACAAATTTTCCTAATCTTTCTGTTCAAGCGCCATCTAC”, the binding signal was 1.65 RPM ratio (pull-down/input). “GATGATTGTTCTCCCAGCTGATGAATTGGTTGTTTCGAGTAAACAAATTTTCCTAATCTTTCTGTTCAAGCGCCATCTAC” was tested, and the binding signal was 1.45 RPM ratio (pull-down/input). With “GATGATTGTTCTCCCAGCTGATGAATTCGCCCGATCGAGTAAACAAATTTTCCTAATCTTTCTGTTCAAGCGCCATCTAC” the binding signal was 0.901 RPM ratio (pull-down/input). “GATGATTGTTCTCCCAGCTGATGAATTTATTATTTCGAGTAAACAAATTTTCCTAATCTTTCTGTTCAAGCGCCATCTAC” was tested, and the binding signal was 1.6 RPM ratio (pull-down/input). In the case of “GATGATTGTTCTCCCAGCTGATGAATTTTAGAGCTCGAGTAAACAAATTTTCCTAATCTTTCTGTTCAAGCGCCATCTAC”, the binding signal is reported as 0.77 RPM ratio (pull-down/input). With “GATGATTGTTCTCCCAGCTGATGAATTTGATTTATCGAGTAAACAAATTTTCCTAATCTTTCTGTTCAAGCGCCATCTAC” the binding signal was 1.23 RPM ratio (pull-down/input). For “GATGATTGTTCTCCCAGCTGATGAATTATTTCCTTCGAGTAAACAAATTTTCCTAATCTTTCTGTTCAAGCGCCATCTAC”, the binding signal was 1.04 RPM ratio (pull-down/input). “GATGATTGTTCTCCCAGCTGATGAATTTTACATATCGAGTAAACAAATTTTCCTAATCTTTCTGTTCAAGCGCCATCTAC” was tested, and the binding signal was 0.97 RPM ratio (pull-down/input). For “GATGATTGTTCTCCCAGCTGATGAATTTGTTGCTTCGAGTAAACAAATTTTCCTAATCTTTCTGTTCAAGCGCCATCTAC”, the binding signal was 1.54 RPM ratio (pull-down/input). In the case of “GATGATTGTTCTCCCAGCTGATGAATTCATGTTGTCGAGTAAACAAATTTTCCTAATCTTTCTGTTCAAGCGCCATCTAC”, the binding signal is reported as 2.26 RPM ratio (pull-down/input). In the case of “GATGATTGTTCTCCCAGCTGATGAATTACTACTGTCGAGTAAACAAATTTTCCTAATCTTTCTGTTCAAGCGCCATCTAC”, the binding signal is reported as 1.23 RPM ratio (pull-down/input). With “GATGATTGTTCTCCCAGCTGATGAATTAAAGGAATCGAGTAAACAAATTTTCCTAATCTTTCTGTTCAAGCGCCATCTAC” the binding signal was 0.934 RPM ratio (pull-down/input). In the case of “GATGATTGTTCTCCCAGCTGATGAATTCATCGGATCGAGTAAACAAATTTTCCTAATCTTTCTGTTCAAGCGCCATCTAC”, the binding signal is reported as 0.838 RPM ratio (pull-down/input). “GATGATTGTTCTCCCAGCTGATGAATTTGTAATATCGAGTAAACAAATTTTCCTAATCTTTCTGTTCAAGCGCCATCTAC” was tested, and the binding signal was 1.36 RPM ratio (pull-down/input).
